Reference: PubChem BioAssay (Tox21)
Active and inactive are the calls of the source. Where a call stands in place of a potency, no number is given. The call rests on the fitted dose curve; in most records, active means well fitted curve in the direction sought with a large enough effect in the repeat runs; inconclusive means weak or mixed curves; inactive means flat fitted curve, though single readings scatter.

Assay: qHTS assay to test for compound auto fluorescence at 460 nm (blue) in HEK293 cell free culture (AID 720681)
Conditions: cell-free medium, autofluorescence 405/460 nm (blue); series mostly up to 91.3 µM
From the text: U.S. Tox21 Program National Center for Advancing Translational Sciences [NCATS] NIH Chemical Genomics Center [NCGC] U.S. Environmental Protection Agency [EPA] National Institutes of Environmental Health Sciences [NIEHS] National Toxicology Program [NTP] U.S. Food and Drug Administration [FDA] Tox21 Assay Overview: Compound auto fluorescence often interferes with screening of the compound library against various biological targets and signaling pathways. Some of these compounds may have fluorophoric properties. Such properties may interfere with the assay outputs resulting in false positives and/or negatives. To decrease such complications and ensure the compound activities are relevant in terms of biological response, the Tox21 10K compound library was screened for auto fluorescence. From the fluorophores used as reporter signals in our screening assays, the auto fluorescence equivalencies of compounds against three fluorophores have been evaluated: Triamterene, Fluorescein and Rose Bengal sodium for blue, green and red fluorescence, respectively. The fluorescence intensities were measured using Excitation/Emission wavelengths at 405/460nm, 485/535nm and 540/590nm for blue, green and red labels, respectively. This assay includes the blue fluorescence data.
Tox21 Assay Protocol Summary: 5 uL of culture medium (DMEM containing 10% FBS) per well was dispensed into black wall/clear bottom 1536-well plates using a Multidrop Combi Dispenser (ThermoFisher Scientific, Waltham, MA). After 23 nL compound or DMSO vehicle was transferred into assay plate by a pintool work station (Kalypsys, San Diego, CA), fluorescence intensities in the assay plates were measured by an Envision (PerkinElmer, Shelton, CT) plate reader using three labels for measuring blue, green and red fluorescence at […] 460, 535 and 590nm respectively.

For `O=C1[C@@H]2[C@H]3CC[C@H](C3)[C@@H]2C(=O)N1CCCCN1CCN(c2ncccn2)CC1`, which Potency is on record?
Its Potency is “inactive”.

For `CCN(CC)CCOC(=O)C(c1ccccc1)c1ccccc1`, which Potency is on record?
The Potency was “inactive”.

With `COC(CC(C)CCCC(C)(C)O)OC` (stereo not given) as the compound, how does the Potency read?
The Potency was “inactive”.

For `CCCCCCCC(=O)Oc1c(Br)cc(C#N)cc1Br`, which Potency is on record?
Its Potency is “inactive”.

With `CCN(CC)c1ccc(C(=C2C=CC(=[N+](CC)CC)C=C2)c2ccc(S(=O)(=O)O)cc2S(=O)(=O)[O-])cc1` as the compound, how does the Potency read?
Its Potency is “inactive”.

For `CCSC(=O)N(CC)CC`, which Potency is on record?
Its Potency is “inactive”.

With `CCC(=O)OCc1ccc(OC)cc1` as the compound, how does the Potency read?
Its Potency is “inactive”.

For `COc1ccc(-c2cc(C(F)F)nn2-c2ccc(S(N)(=O)=O)cc2)cc1F`, which Potency is on record?
The Potency was “inactive”.

For `CCN(CC)C(=O)/C(C#N)=C/c1cc(O)c(O)c([N+](=O)[O-])c1`, which Potency is on record?
Its Potency is “inactive”.

With `CCCCCCC(O)CCOC(C)=O` (stereo not given) as the compound, how does the Potency read?
Its Potency is “inactive”.

With `COc1ccc(-n2nc(C(F)F)cc2-c2ccc(S(C)=O)cc2)cc1` (stereo not given) as the compound, how does the Potency read?
The Potency was “inactive”.

With `CC(C)(C)C1(CCc2ccc(Cl)cc2)CO1` (stereo not given) as the compound, how does the Potency read?
Its Potency is “inactive”.

For `O=C(c1ccccc1)c1ccc(O)cc1`, which Potency is on record?
The Potency was “inactive”.

For `CS(=O)(=O)c1ccc([C@@H](C[C@H]2CCC(=O)C2)C(=O)Nc2cnccn2)cc1Cl`, which Potency is on record?
The Potency was “inactive”.

Which Potency does the source give for `O=C(O)CCC(=O)OC[C@@H](NC(=O)C(Cl)Cl)[C@H](O)c1ccc([N+](=O)[O-])cc1` here?
Its Potency is “inactive”.

For `FC(F)(F)C(F)(F)C(F)(F)C(F)(F)CCI`, which Potency is on record?
Its Potency is “inactive”.

With `CC1C(C)(C)C2=C(C(=O)CCC2)C1(C)C` (stereo not given) as the compound, how does the Potency read?
Its Potency is “inactive”.

For `CN(C)CC/C=C1\c2ccccc2Sc2ccc(Cl)cc21`, which Potency is on record?
Its Potency is “inactive”.

For `Cc1c(C2(c3cc(Br)c(O)c(Br)c3C)OS(=O)(=O)c3ccccc32)cc(Br)c(O)c1Br`, which Potency is on record?
Its Potency is “inactive”.

With `O=C1OC(=O)c2c(Br)c(Br)c(Br)c(Br)c21` as the compound, how does the Potency read?
The Potency was “inactive”.

Which Potency does the source give for `CC(=O)Oc1cccc(O)c1` here?
Its Potency is “inactive”.

For `CCC(Cl)CC(Cl)C(Cl)C(Cl)C(Cl)C(C)Cl` (stereo not given), which fluorescence, % of fluorescent control is on record?
The fluorescence, % of fluorescent control was 0.102% [at 13.4 µM] (inactive).

For `Cc1ccc(NC(=O)N(C)C)cc1NC(=O)N(C)C`, which Potency is on record?
The Potency was “inactive”.

Which Potency does the source give for `O=C(c1ccccc1)C1CCC1` here?
The Potency was “inactive”.

With `CCC(CO)(CO)[N+](=O)[O-]` as the compound, how does the Potency read?
The Potency was “inactive”.

Which Potency does the source give for `Nc1ccc(N=Nc2ccc(N)cc2)cc1` here?
The Potency was “inactive”.

With `CCNc1nc(N)nc(Cl)n1` as the compound, how does the Potency read?
Its Potency is “inactive”.

Which Potency does the source give for `CCCOC(=O)c1c(Cl)c(Cl)c(Cl)c(Cl)c1C(=O)OCCC` here?
Its Potency is “inactive”.

Which Potency does the source give for `CCOCCC(=O)OCC` here?
The Potency was “inactive”.

With `CCC(C)(C)C(=O)O` as the compound, how does the Potency read?
Its Potency is “inactive”.

Which fluorescence, % of fluorescent control does the source give for `CC(O)Cn1cnc2c1c(=O)n(C)c(=O)n2C` (stereo not given) here?
Its fluorescence, % of fluorescent control is -0.136% [at 18.6 µM] (inactive).

Which Potency does the source give for `O=C(C(=O)c1ccco1)c1ccco1` here?
The Potency was “inactive”.

With `CCO[Si](C)(CCCOCC1CO1)OCC` (stereo not given) as the compound, how does the Potency read?
Its Potency is “inactive”.

With `O=C(O)c1cccc(Oc2ccccc2)c1` as the compound, how does the Potency read?
Its Potency is “inactive”.

With `CC(=O)OC(C)C[N+](C)(C)C` (stereo not given) as the compound, how does the fluorescence, % of fluorescent control read?
The fluorescence, % of fluorescent control was -0.0614% [at 18.6 µM] (inactive).

With `O=C(O)c1ccc(O)cc1O` as the compound, how does the Potency read?
Its Potency is “inactive”.

Which Potency does the source give for `O=C(NS(=O)(=O)/C=C/c1ccccc1)c1ccc(F)cc1Cl` here?
The Potency was “inactive”.

Which Potency does the source give for `O=c1[nH][nH]c(=O)c2cc([N+](=O)[O-])ccc12` here?
Its Potency is “inactive”.

For `COc1ccc(CCN(C)CCCN2CCc3cc(OC)c(OC)cc3CC2=O)cc1OC`, which Potency is on record?
The Potency was “inactive”.

With `CCCCCCCCCCCCCCCC(=O)OCC` as the compound, how does the Potency read?
The Potency was “inactive”.
